Measured values from PubChem BioAssay (NCATS).
Records with an inconclusive call do not appear. Active and inactive are the calls of the source. The call rests on the fitted dose curve; in most records, active means well fitted inhibition curve with a large enough effect; inconclusive means small, poorly fitted or top-dose-only effect; inactive means no such curve, though single readings can be large or run the other way.

biological target: Tumor susceptibility gene 101 protein (Homo sapiens) (UniProt Q99816); experiment: qHTS Assay for Iinhibitors of HIV-1 Budding by Blocking the Interaction of PTAP/TSG101: Hit Validation (AID 651600); conditions: PTAP peptide/TSG101 UEV interaction, biochemical assay; series mostly up to 57.5 µM; activity change, negative = inhibition: at the top concentration; further: nearly all actives have a fitted effect of over 70% in size
Method in brief: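 Displacement of a FITC-labeled PTAP-motif peptide (50 nM) from the Tsg101 binding domain (10 uM) was monitored by fluorescence polarization after a 20 min room-temperature incubation.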
On the % scale 0 is the no-effect control and ±100 the full control effect; potency means the concentration at half of the fitted maximal effect.

Sequence of Tumor susceptibility gene 101 protein (Homo sapiens) (Q99816 whole entry, looked up, the tested form may be a part): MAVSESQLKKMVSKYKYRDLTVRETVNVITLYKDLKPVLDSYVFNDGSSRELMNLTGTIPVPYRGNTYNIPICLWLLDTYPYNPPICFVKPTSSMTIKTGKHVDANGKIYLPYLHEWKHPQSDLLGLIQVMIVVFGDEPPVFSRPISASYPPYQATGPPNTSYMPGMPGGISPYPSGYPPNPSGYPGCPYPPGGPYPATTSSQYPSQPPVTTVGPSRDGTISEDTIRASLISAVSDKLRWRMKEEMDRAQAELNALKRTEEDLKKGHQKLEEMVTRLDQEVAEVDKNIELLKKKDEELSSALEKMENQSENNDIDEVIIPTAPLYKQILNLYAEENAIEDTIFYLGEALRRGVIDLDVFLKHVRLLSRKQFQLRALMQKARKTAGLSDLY

Row | SMILES | activity change, negative = inhibition | Potency
1 | CSc1c(C#N)c(N)nc2sc(C(=O)c3ccc(Cl)c(Cl)c3)c(N)c12 | -25.9% (inactive) | 
2 | Oc1c(C=Nc2ccccc2)sc2ccccc12 | -4.91% (inactive) | 
3 | CCOC(=O)Cn1c(=NC(=O)c2ccc([N+](=O)[O-])s2)sc2ccccc21 | 0.859% (inactive) | 
4 | CCCCOC(=O)c1ccc(NC(=O)/C(C#N)=C/c2ccc(-c3ccccc3)o2)cc1 | -23.2% (inactive) | 
5 | COc1ccc(/C=c2\s/c(=C/C(=O)c3ccc(C)cc3)[nH]c2=O)c(OC)c1 | 1.51% (inactive) | 
6 | C=C1CCN(c2ccc(C(=O)O)cc2[N+](=O)[O-])CC1 | 2.72% (inactive) | 
7 | CNc1c2cccc(C)c2nc2c(C(=O)NCCN(C)C)cccc12 |  | 16.3 µM (active)
8 | Cn1nc([N+](=O)[O-])c(C(C#N)c2nc3ccccc3n2C)c(Cl)c1=O (stereo not given) | -4.38% (inactive) | 
9 | COc1cc2c(cc1OC)-c1cc3ccc4c(c3c[n+]1CC2)OCO4 |  | 13 µM (active)
10 | CCOc1ccc(S(=O)(=O)N2CCc3cc(OC)c(OC)cc3C2)cc1 | 0.964% (inactive) | 
11 | CC(C)c1cc(=O)oc2c3c4c(cc12)CCCN4CCC3 |  | 5.17 µM (active)
12 | Clc1ccc(-c2nnc3sc(-c4ccc(Br)o4)nn23)cc1 |  | 4.61 µM (active)
13 | COc1ccc(NC(=O)c2cccc(-c3ccc(O)cc3)c2)cn1 |  | 20.6 µM (active)
14 | OC(CN1CCN(c2ccccn2)CC1)Cn1c2ccccc2c2ccccc21 (stereo not given) | -4.52% (inactive) | 
15 | Fc1ccc(C2=CC(c3ccco3)n3ncnc3N2)cc1 (stereo not given) | -1.05% (inactive) | 
16 | CCCn1c(=N)c(S(=O)(=O)c2ccccc2)cc2c(=O)n3cccc(C)c3nc21 | 12.9% (inactive) | 
17 | O=C(/C=C/c1ccc(Cl)cc1Cl)c1nc2ccccc2[nH]1 |  | 20.6 µM (active)
18 | O=C(OCCN1C(=O)c2cccc3c(N4CCOCC4)ccc(c23)C1=O)c1ccc(Cl)cc1 |  | 18.3 µM (active)
19 | O=C(NCc1ccco1)c1cccc2c1C(=O)c1ccc(N3CCC(Cc4ccccc4)CC3)cc1S2(=O)=O | -18.3% (inactive) | 
20 | Nc1ccc2c(c1)C/C(=C/c1ccco1)C2=O | -11% (inactive) | 

Row | SMILES | activity change, negative = inhibition | Potency
21 | NC(=O)c1ccccc1NCC(=O)c1ccc(F)cc1 | 7.37% (inactive) | 
22 | Cc1cc[n+](-c2[nH]c(=O)sc2/C=N/NC([S-])=Nc2ccccc2)cc1 |  | 18.3 µM (active)
23 | CC(C)(C)c1ccc(C2C3=C(CCCC3=O)NC3=C2C(=O)c2ccccc23)cc1 (stereo not given) | 2.58% (inactive) | 
24 | CN1CC=C2C(C#N)=C(N)C(C#N)(C#N)C(Cc3ccccc3)C2C1 (stereo not given) | -12.7% (inactive) | 
25 | CCOc1ccc(N(CC(=O)NCc2ccc(F)cc2)S(=O)(=O)c2c(C)noc2C)cc1 | 4.91% (inactive) | 
26 | Cc1ccc(OC(=O)c2ccc3nc(C)sc3c2)cc1 | 9.69% (inactive) | 
27 | CCN(CC)S(=O)(=O)c1ccc(C(=O)OCCN2C(=O)c3cccc4c(N5CCOCC5)ccc(c34)C2=O)cc1 |  | 4.11 µM (active)
28 | Cc1ccc(N2C(=O)C3C(C(=O)c4ccccc4)=NN(c4ccccc4)C3C2=O)cc1 (stereo not given) | -20.4% (inactive) | 
29 | COc1cc(C2C=C(c3cccs3)Nc3ncnn32)cc(OC)c1OC (stereo not given) | -9.22% (inactive) | 
30 | COc1cccc2c1C(=O)c1c(O)c3c(c(O)c1C2=O)CC(O)(C(C)=O)CC3OC1CC(O)C(O)C(C)O1 (stereo not given) |  | 13 µM (active)
31 | CC(=O)Nc1ccc(S(=O)(=O)Nc2nc3n(n2)C(c2ccccc2)C=C(c2ccc(Cl)cc2)N3)cc1 (stereo not given) | 0.553% (inactive) | 
32 | CCCCCCCCOc1ccc(C2OC34CCCCC3C(C#N)(C#N)C2(C#N)C(=N)O4)cc1 (stereo not given) | -14.4% (inactive) | 
33 | CCOC(=O)c1c(C)oc2c1c(CN1CCN(C(=O)OCC)CC1)c(O)c1ccccc12 | -5.85% (inactive) | 
34 | c1ccc2[nH]c3cc4ncnc4cc3nc2c1 |  | 6.51 µM (active)
35 | Cn1c(=O)c(Nc2ccc(Cl)cc2)c2c3c(cccc31)C(=O)c1ccccc1-2 |  | 10.3 µM (active)
36 | Cc1oc2cc(O)ccc2c(=O)c1-c1nncn1-c1ccccc1 |  | 20.6 µM (active)
37 | O=[N+]([O-])c1ccc(-c2cn3nc(-c4ccccc4)c(-c4ccccc4)nc3n2)cc1 | -4.2% (inactive) | 
38 | Cc1ccc(CNC(=O)C2CCCN(S(=O)(=O)c3c(C)[nH]c(=O)[nH]c3=O)C2)cc1 (stereo not given) | -6.89% (inactive) | 
39 | CCOc1ccc(NC(=O)c2ccc3c(c2)CCN3S(C)(=O)=O)cc1 | 2.45% (inactive) | 
40 | COc1ccc(NC(=O)c2nc(-c3ccc(C)cc3)n3c2CCCCC3)cc1 | -6.7% (inactive) | 
